Source: PubChem BioAssay (NCATS)
Results filed as inconclusive are left out. A call without a number means that no potency is given here. Active and inactive are the calls of the source. Unless noted, calls follow the shape of the dose curve; as a rule, active = well fitted curve in the direction sought with a large enough effect; inconclusive = small, poorly fitted or top-dose-only effect, or another doubt; inactive = no such curve, though single readings can be large; an effect the other way counts as inactive or inconclusive.

How the values were obtained:
[1] = biological target: Chromobox protein homolog 1 (Homo sapiens) (UniProt P83916); assay: qHTS Validation Assay for Inhibitors of HP1-beta Chromodomain Interactions with Methylated Histone Tails (AID 488953); also: nearly all actives have a fitted effect of over 50% in size; also: potency is read from the fitted curve at half-maximal effect
Procedure, shortened: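 Disruption of preformed HP1-beta:H3K9me3 peptide complexes (both 50 nM, PBS pH 7.4 with 0.01% Tween-20) is measured by AlphaScreen after 30 min compound exposure at room temperature, using streptavidin donor and nickel chelate acceptor beads at 10 ug/mL final.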

[2] = biological target: Methanococcus maripaludis chaperonin (MmCpn) (UniProt Q6LX38); assay: High-Throughput Screening for Modulators of Cytosolic Chaperonin Activity: MmCpn Primary Screen (AID 488978)
Procedure, shortened: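 HTRF readout (320 nm excitation, 590/665 nm emission) of ADP generated by 50 nM MmCpn hydrolysing 30 uM ATP during 10 min at 37C; compound preincubated 5 min RT.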

[3] = biological target: Transient receptor potential cation channel subfamily V member 1 (Homo sapiens) (UniProt Q8NER1); assay: HTS Assay for Compounds that Act as Enhancers of the Vanilloid Receptor 1 (AID 488979)
Procedure, shortened: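 TRPV1 cells loaded with Fluo-8 calcium dye; compound added and Ca2+ signal (ex 480/em 520 nm) followed 3 min, then capsaicin at EC20 added and read 2 more min to detect enhancement.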

[4] = biological target: D(1A) dopamine receptor (Homo sapiens) (UniProt P21728); assay: HTS Assay for Allosteric Agonists of the Human D1 Dopamine Receptor: Primary Screen for Agonists (AID 488981); also: potency is read from the fitted curve at half-maximal effect
Procedure, shortened: (§1)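 Tetracycline-induced HEK293 Trex D1 cells with forced coupling to calcium, loaded with no-wash calcium dye; kinetic fluorescence read 180 s after compound addition for agonism, then a further 180 s after an EC20 dopamine challenge for potentiation.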

[5] = biological target: D(1A) dopamine receptor (Homo sapiens) (UniProt P21728); assay: HTS Assay for Allosteric Agonists of the Human D1 Dopamine Receptor: Primary Screen for Potentiators (AID 488982)
Procedure, shortened: as §1

[6] = biological target: D(1A) dopamine receptor (Homo sapiens) (UniProt P21728); assay: HTS Assay for Allosteric Agonists of the Human D1 Dopamine Receptor: Primary Screen for Antagonists (AID 488983);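 also: calcium flux response to an EC80 dopamine challenge measured with no-wash dye; nearly all actives have a fitted effect of over 65% in size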; also: potency is read from the fitted curve at half-maximal effect
Procedure, shortened: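 Kinetic fluorescence at 1 cycle/sec tracked intracellular calcium in force-coupled, tetracycline-inducible HEK293 T-REx D1 cells. Loss of response to an EC80 dopamine dose, given 180 s after compound, marked antagonists.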

[7] = Validation screen for small molecules that induce genotoxicity in human embryonic kidney (HEK293T) cells expressing luciferase-tagged ELG1 (AID 493106); also: potency is read from the fitted curve at half-maximal effect
Procedure, shortened: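 Cells were dispensed at 2,000 per well, then 23 nL compound or DMSO was pinned in. After 16 hr at 37 °C and 5% CO2, ONE-Glo reagent was added. Luciferase activity was measured following 30 min at room temperature.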

[8] = biological target: ATPase family AAA domain-containing protein 5 (Homo sapiens) (UniProt Q96QE3); assay: Validation screen for small molecules that inhibit ELG1-dependent DNA repair in human embryonic kidney (HEK293T) cells expressing luciferase-tagged ELG1 (AID 493107); also: nearly all actives have a fitted effect of over 70% in size; also: potency is read from the fitted curve at half-maximal effect
Procedure, shortened: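 Cells are dispensed in 1536-well format, then 5-fluorouridine and compound are pinned in. After a 16 hr incubation at 37 °C and 5% CO2, ONE-Glo is added and luciferase measured on a CCD imager.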

[9] = biological target: Thyrotropin-releasing hormone receptor (Homo sapiens) (UniProt P34981); assay: qHTS for Small Molecule Agonists and Allosteric Enhancers of Human TRH Receptor: Validation Screen for Agonists (AID 493127;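 active = calcium activation more than 3 SD above the typical response in the agonist read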;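 also: intracellular calcium rise by fluo-8 fluorescence before TRH EC20 addition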); details: TRH receptor agonist cell assay; at 2 µM; stronger effect = higher value
Procedure, shortened: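 Compounds are added by online pintool to dye-loaded TRHR cells while fluorescence is recorded every second. A rise in calcium signal during the agonist read marks activation; a later 10 nM TRH addition (EC20) serves the separate enhancer mode.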

[10] = Nrf2 qHTS screen for inhibitors: Validation (AID 493153; active = well fitted inhibition curve with a large enough effect in the main read-out, with a control signal flat, not every such curve was filed as active); details: Potency: luciferase luminescence; viability change: measured here: cytotoxicity max response
Procedure, shortened: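 A549 ARE_Fluc, 5% FBS OPTI-MEM; cpd titration, 18-24 h, 37°C/5% CO2. Read 1: CellTiter-Fluor (Ex 405/Em 525), cytotox. Read 2: luciferase lum, Nrf2 activity.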

[11] = qHTS for Inhibitors of Cell Surface uPA Generation: Validation Assay (AID 493164);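 also: RAW 264.7 macrophage cells exposed to compound for 18 h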
Procedure, shortened: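 ATP-Lite luminescence read-out: ATP remains high when uPA activity-dependent LF translocation into the cytoplasm is blocked. RAW 264.7 cells, 18 h compound exposure at 37 C; 7-point titration, 2.45 nM to 38.3 uM final.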

[12] = biological target: Galactokinase (Homo sapiens) (UniProt P51570); assay: qHTS Validation Assay for Inhibitors of Human Galactokinase (GALK) (AID 493189)
Procedure, shortened: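 Enzyme activity is inferred from ATP consumption: human GALK phosphorylates galactose (100 uM) using 35 uM ATP for 1 h at room temperature, and luciferase-based Kinase-Glo Plus reports unconsumed ATP.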

[13] = Validation screen for small molecules that induce DNA re-replication in SW480 colon adenocarcinoma cells (AID 504364)
Procedure, shortened: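 Image-based qHTS: compounds were incubated with SW480 cells for 48 hr, nuclei stained with Hoechst, and per-nucleus fluorescence intensity scanned to flag cells with excess DNA content.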

[14] = biological target: Peptidyl-prolyl cis-trans isomerase NIMA-interacting 1 (Homo sapiens) (UniProt Q13526); assay: qHTS Validation Assay to Find Inhibitors of Pin1 (AID 504536; active = well fitted inhibition curve with a large enough effect in the polarisation, with a control signal flat, not every such curve was filed as active; the % refers to the polarisation)
Procedure, shortened: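 Fluorescence polarization competition: compounds (titration) displace HiFluor-488-labeled Pin1-1b peptide from Pin1 (0.3 uM final) in pH 7.5 HEPES buffer with DTT, 10 min at room temperature; %Activity normalized to no-enzyme wells, curves fitted.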

[15] = biological target: Phosphoglycerate kinase, glycosomal (Trypanosoma brucei brucei) (UniProt P07378); assay: qHTS Validation Assay to Find Inhibitors of Phosphoglycerate Kinase (AID 504547)
Procedure, shortened: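 Compounds are pinned into the substrate/PGK mixture, and GAPDH (100nM final) is added to start the reaction by producing 1,3-BPG. After 60 minutes at room temperature, Kinase-Glo Plus is added and luminescence is measured 10 minutes later.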

[16] = biological target: phosphoglycerate mutase (Leishmania major) (UniProt Q4Q090); assay: qHTS Validation Assay to Find Inhibitors of Phosphoglycerate Mutase (AID 504548); details: Potency: inhibition qHTS; also: potency is read from the fitted curve at half-maximal effect
Procedure, shortened: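 Lm PGAM 1.25nM final; 100 mM TEA pH 7.6, 5 mM MgCl2, 0.01% Tween-20; 45 min RT; Kinase-GloPlus, 10 min; end-point luminescence. Enzyme-free wells as negative controls.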

[17] = Inducers of the Endoplasmic Reticulum Stress Response (ERSR) in human glioma: Validation (AID 504836)
Procedure, shortened: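 Stably transfected U87-MG glioma cells carrying a GRP78-based luciferase sensor; 16 h compound incubation. Luminescence end-point read 10 min after Bright-Glo addition at room temperature.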

[18] = biological target: Thyrotropin receptor (Homo sapiens) (UniProt P16473); assay: qHTS Assay for Antagonists of the Thyroid Stimulating Hormone Receptor (AID 488980); also: series mostly up to about 58 µM
Procedure, shortened: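 Inhibition of TSH-stimulated cAMP accumulation was quantified by homogeneous time-resolved FRET in TSHR-transfected HEK293 cells. Agonist: TSH, 4 nM final (EC80).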

[19] = biological target: ATP-dependent 6-phosphofructokinase (Trypanosoma brucei brucei) (UniProt O15648); assay: qHTS Assay to Find Inhibitors of T. brucei phosphofructokinase: hit validation (AID 492961); also: potency is read from the fitted curve at half-maximal effect
Procedure, shortened: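 Inhibition of parasite PFK is measured as reduced ADP formation, quantified via luciferase after ATP depletion. Assay used 0.1 mM ATP, 0.5 mM F6P, 1.25 nM enzyme, 45 min incubation.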

Sequence of Peptidyl-prolyl cis-trans isomerase NIMA-interacting 1 (Homo sapiens) (Q13526 whole entry, looked up): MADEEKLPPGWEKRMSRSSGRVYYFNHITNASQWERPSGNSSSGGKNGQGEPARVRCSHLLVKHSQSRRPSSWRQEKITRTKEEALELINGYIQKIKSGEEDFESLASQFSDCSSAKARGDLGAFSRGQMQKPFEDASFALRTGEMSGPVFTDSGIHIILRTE
Sequence of Phosphoglycerate kinase, glycosomal (Trypanosoma brucei brucei) (P07378 whole entry, looked up): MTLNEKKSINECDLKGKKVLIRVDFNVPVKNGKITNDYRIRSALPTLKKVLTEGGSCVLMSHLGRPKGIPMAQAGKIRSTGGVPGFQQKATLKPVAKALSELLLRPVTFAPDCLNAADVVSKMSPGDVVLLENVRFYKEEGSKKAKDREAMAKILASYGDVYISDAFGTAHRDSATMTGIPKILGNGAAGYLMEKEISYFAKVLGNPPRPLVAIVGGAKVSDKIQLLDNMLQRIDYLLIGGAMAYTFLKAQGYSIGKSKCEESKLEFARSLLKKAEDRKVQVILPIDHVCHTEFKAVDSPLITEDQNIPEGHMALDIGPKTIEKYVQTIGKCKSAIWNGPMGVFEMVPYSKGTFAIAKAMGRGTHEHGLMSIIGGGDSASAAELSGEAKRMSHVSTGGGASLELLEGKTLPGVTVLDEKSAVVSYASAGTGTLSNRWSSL
Sequence of Thyrotropin receptor (Homo sapiens) (P16473 whole entry, looked up): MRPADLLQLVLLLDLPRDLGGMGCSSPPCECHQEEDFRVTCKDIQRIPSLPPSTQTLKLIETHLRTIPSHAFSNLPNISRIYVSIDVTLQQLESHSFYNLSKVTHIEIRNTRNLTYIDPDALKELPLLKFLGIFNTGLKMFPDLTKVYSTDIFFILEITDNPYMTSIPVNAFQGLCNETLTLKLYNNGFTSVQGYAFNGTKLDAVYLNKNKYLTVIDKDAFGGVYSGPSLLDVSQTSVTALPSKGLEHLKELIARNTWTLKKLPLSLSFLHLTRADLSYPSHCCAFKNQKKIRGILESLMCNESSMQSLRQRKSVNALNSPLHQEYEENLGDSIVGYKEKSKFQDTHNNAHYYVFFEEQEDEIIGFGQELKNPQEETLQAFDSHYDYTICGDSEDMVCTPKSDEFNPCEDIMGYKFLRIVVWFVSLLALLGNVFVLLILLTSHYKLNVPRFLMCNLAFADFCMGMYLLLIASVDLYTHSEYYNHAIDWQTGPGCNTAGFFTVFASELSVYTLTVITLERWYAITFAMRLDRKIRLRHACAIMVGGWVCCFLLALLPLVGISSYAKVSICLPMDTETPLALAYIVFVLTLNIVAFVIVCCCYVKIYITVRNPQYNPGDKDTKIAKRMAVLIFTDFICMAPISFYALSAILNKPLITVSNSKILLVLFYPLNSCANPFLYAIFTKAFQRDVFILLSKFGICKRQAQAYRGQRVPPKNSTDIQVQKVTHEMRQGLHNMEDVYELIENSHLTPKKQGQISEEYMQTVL
Sequence of Methanococcus maripaludis chaperonin (MmCpn) (Q6LX38 1-543): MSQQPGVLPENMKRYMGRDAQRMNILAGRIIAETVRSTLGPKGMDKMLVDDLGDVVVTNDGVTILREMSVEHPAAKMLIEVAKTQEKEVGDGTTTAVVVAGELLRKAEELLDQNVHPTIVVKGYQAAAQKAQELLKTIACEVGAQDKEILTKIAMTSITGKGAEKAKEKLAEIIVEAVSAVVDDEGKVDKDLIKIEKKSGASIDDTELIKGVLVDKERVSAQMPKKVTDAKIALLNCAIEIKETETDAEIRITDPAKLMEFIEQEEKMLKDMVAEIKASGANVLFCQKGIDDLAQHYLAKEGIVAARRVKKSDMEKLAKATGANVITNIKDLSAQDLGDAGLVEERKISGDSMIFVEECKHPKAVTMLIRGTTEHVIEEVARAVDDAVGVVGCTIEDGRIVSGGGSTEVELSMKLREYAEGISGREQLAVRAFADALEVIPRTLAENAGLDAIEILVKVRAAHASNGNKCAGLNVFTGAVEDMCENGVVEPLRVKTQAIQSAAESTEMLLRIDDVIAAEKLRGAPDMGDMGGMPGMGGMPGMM
Sequence of D(1A) dopamine receptor (Homo sapiens) (P21728 whole entry, looked up): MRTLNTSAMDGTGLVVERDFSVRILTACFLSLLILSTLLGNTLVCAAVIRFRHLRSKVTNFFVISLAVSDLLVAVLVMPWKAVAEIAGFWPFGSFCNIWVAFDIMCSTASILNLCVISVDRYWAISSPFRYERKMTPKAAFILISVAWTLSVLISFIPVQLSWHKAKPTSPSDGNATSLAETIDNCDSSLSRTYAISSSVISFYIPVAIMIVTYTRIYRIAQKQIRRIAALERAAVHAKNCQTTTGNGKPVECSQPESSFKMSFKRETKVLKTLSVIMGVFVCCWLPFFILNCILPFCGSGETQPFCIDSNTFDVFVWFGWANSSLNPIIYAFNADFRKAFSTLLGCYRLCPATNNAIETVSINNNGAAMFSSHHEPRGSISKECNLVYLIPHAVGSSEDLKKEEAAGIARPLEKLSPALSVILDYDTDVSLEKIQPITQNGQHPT
Sequence of Thyrotropin-releasing hormone receptor (Homo sapiens) (P34981 whole entry, looked up): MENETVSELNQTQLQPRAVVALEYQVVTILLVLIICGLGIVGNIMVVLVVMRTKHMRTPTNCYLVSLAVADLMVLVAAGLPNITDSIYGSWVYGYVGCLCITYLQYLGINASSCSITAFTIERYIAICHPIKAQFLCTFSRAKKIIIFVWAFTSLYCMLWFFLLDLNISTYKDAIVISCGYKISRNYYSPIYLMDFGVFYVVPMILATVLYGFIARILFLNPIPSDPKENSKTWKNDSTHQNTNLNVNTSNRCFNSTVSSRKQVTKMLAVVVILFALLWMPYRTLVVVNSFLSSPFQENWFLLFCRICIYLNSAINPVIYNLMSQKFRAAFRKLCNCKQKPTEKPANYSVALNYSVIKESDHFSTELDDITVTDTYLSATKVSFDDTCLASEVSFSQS
Sequence of Galactokinase (Homo sapiens) (P51570 whole entry, looked up): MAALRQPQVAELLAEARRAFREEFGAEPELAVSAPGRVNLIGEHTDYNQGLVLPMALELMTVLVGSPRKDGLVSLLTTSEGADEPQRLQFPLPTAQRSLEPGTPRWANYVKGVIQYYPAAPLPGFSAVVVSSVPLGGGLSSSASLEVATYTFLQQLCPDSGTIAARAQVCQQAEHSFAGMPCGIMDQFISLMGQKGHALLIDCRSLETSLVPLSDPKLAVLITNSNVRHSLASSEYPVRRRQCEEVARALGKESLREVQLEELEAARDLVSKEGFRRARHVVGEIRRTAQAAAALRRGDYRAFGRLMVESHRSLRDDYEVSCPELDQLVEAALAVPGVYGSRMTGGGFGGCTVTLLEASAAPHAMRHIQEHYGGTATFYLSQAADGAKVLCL
Sequence of phosphoglycerate mutase (Leishmania major) (Q4Q090 1-553): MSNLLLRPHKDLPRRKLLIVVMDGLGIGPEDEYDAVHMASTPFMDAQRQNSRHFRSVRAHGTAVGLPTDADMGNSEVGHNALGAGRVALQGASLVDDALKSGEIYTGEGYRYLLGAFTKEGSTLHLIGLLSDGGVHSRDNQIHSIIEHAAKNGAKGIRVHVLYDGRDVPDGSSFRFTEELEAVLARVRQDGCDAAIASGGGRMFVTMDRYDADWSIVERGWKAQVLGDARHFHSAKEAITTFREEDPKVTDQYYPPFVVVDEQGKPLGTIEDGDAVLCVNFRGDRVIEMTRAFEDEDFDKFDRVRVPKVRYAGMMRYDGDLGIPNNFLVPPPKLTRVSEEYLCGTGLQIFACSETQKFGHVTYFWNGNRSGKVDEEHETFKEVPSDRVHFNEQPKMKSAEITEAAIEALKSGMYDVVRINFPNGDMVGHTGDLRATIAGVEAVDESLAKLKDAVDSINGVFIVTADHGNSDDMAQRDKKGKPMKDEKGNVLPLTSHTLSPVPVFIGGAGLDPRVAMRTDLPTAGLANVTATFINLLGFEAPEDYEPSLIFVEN
Sequence of Chromobox protein homolog 1 (Homo sapiens) (P83916 whole entry, looked up): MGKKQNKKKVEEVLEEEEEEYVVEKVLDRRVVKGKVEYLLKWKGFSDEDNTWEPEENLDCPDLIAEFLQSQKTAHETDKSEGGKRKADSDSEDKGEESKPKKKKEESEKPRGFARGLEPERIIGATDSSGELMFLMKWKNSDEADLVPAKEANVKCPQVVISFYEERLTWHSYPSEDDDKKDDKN
Sequence of Transient receptor potential cation channel subfamily V member 1 (Homo sapiens) (Q8NER1 whole entry, looked up): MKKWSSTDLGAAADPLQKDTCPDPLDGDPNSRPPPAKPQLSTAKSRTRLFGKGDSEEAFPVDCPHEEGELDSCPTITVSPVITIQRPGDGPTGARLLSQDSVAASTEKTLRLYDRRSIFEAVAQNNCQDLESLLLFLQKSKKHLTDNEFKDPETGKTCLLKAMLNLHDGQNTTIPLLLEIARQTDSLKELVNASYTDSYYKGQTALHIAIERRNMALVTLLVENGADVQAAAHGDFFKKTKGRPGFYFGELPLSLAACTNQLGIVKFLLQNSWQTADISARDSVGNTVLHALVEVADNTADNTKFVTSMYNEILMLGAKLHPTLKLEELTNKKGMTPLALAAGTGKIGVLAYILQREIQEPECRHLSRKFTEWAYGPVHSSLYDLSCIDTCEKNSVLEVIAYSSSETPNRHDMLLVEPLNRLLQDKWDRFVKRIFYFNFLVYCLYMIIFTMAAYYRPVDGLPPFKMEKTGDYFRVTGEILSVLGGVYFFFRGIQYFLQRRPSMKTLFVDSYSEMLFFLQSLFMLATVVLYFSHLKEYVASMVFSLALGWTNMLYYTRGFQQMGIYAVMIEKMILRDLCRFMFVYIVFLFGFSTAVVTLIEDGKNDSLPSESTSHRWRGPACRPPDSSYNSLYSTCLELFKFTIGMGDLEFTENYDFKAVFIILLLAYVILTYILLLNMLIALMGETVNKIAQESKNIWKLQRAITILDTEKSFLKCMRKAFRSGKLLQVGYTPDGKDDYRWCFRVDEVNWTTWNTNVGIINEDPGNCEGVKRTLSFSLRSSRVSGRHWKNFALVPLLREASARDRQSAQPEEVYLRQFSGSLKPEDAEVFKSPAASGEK

| SMILES | Potency [1] | outcome [2] | outcome [3] | Potency [4] | Potency [5] | Potency [6] | Potency [7] | Potency [8] | activation [9] | Potency [10] | viability change [10] [%] | outcome [11] | outcome [12] | Potency [13] | Potency [14] | Potency [15] | Potency [16] | outcome [17] | outcome [18] | Potency [19] |
| --- | --- | --- | --- | --- | --- | --- | --- | --- | --- | --- | --- | --- | --- | --- | --- | --- | --- | --- | --- | --- |
| CCCN(CCC)C1Cc2cc(OC)c(OC)cc2C1 | inactive | inactive | inactive | inactive | inactive | inactive | inactive | inactive | -2.94% (inactive) | inactive | 11.4 | inactive | inactive | inactive | inactive | inactive | inactive | inactive |  |  |
| COc1ccc2c(c1)C13CCCCC1C(C2)N(C)CC3 (configuration not stated) | inactive | inactive | inactive | inactive | inactive | inactive | inactive | inactive | 1.06% (inactive) | inactive | 4.34 | inactive | inactive |  | inactive | inactive | inactive | inactive | inactive |  |
| CC12NC(Cc3ccccc31)c1ccccc12 (configuration not stated) | inactive | inactive | inactive | inactive | inactive | inactive | inactive | inactive |  | inactive | 6.2 | inactive | inactive | inactive | inactive | inactive | inactive |  | inactive | inactive |
| NC(CCCCCP(=O)(O)O)C(=O)O (configuration not stated) | inactive | inactive | inactive | inactive | inactive | inactive | inactive | inactive | 0.312% (inactive) | inactive | 13.6 | inactive | inactive | inactive | inactive | inactive | inactive | inactive | inactive |  |
| NCC(CP(=O)(O)O)c1ccc(Cl)cc1 (configuration not stated) | inactive | inactive | inactive | inactive | inactive | inactive | inactive |  | 0.5% (inactive) | inactive | 3.89 | inactive | inactive | inactive | inactive | inactive | inactive | inactive | inactive |  |
| CC(=O)c1c(O)c(C)c(O)c(Cc2c(O)c3c(c(C(=O)/C=C/c4ccccc4)c2O)OC(C)(C)C=C3)c1O | 12.6 µM (active) | inactive | inactive | inactive | inactive | inactive | inactive |  | 7.12% (inactive) |  |  | inactive | inactive |  |  | inactive | inactive | inactive | inactive |  |
| C[N+](C)(C)CCOC(=O)CBr | inactive | inactive | inactive | inactive | inactive | inactive | inactive | inactive | 1.06% (inactive) | inactive | -12.9 | inactive | inactive | inactive | inactive | inactive | inactive |  |  |  |
| CN1CCc2cccc(Cl)c2CC1 | inactive | inactive | inactive | inactive | inactive | 2.51 µM (active) | inactive | inactive | 1.31% (inactive) | inactive | 2.9 | inactive | inactive | inactive | inactive | inactive | inactive | inactive |  |  |
| C#CCN[C@H](C)Cc1ccccc1 | inactive | inactive | inactive | inactive | inactive | inactive | inactive | inactive | 1.31% (inactive) | inactive | 0.263 | inactive | inactive | inactive | inactive | inactive | inactive |  |  |  |
| COc1ccc2[nH]cc(CCN)c2c1 | inactive | inactive | inactive | inactive | inactive | inactive | inactive | inactive | -2.62% (inactive) | inactive | 0.303 | inactive | inactive | inactive | inactive | inactive | inactive | inactive | inactive |  |
| O=c1c2ccccc2[se]n1-c1ccccc1 | 25.1 µM (active) | inactive |  |  | inactive | inactive | inactive |  | 3.06% (inactive) | inactive | 3.13 | inactive | inactive |  | inactive | inactive | 7.57 µM (active) | inactive | inactive | 11.2 µM (active) |
| CC1(C(=O)O)C2CCC(O2)C1(C)C(=O)O (configuration not stated) | 0.0084 µM (active) |  | inactive | inactive | inactive | inactive | 3.66 µM (active) | 7.3 µM (active) | 0.438% (inactive) |  |  |  | inactive |  | inactive | inactive | inactive |  | inactive |  |
| C[N+]1(C)CCc2cc3c(cc2[C@H]1[C@@H]1OC(=O)c2c1ccc1c2OCO1)OCO3 | inactive | inactive |  | inactive | inactive | inactive | inactive | inactive |  | inactive | -0.563 | inactive |  |  | inactive | inactive | inactive |  |  |  |
| CNc1ccc2oc(C[C@H]3O[C@@]4(CC[C@H]3C)O[C@H]([C@H](C)C(=O)c3ccc[nH]3)[C@H](C)C[C@H]4C)nc2c1C(=O)O | 0.006 µM (active) | inactive |  | 0.398 µM (active) |  |  | inactive | 13 µM (active) | 0.125% (inactive) |  |  | inactive | inactive |  | inactive | inactive | inactive |  |  |  |
| N=C(N)c1ccc(CS(=O)(=O)F)cc1 | inactive | inactive |  | inactive | inactive | inactive | inactive | inactive |  | inactive | -1.04 | inactive |  |  | inactive | inactive | inactive | inactive |  |  |
| c1ccc2c(c1)[I+]c1ccccc1-2 | inactive | inactive | inactive | inactive | inactive | inactive | inactive | 10.3 µM (active) | -4.44% (inactive) |  |  | inactive | inactive |  | inactive | inactive | inactive |  |  |  |
